Laboratory results published in paper PMC7862700, “An all-to-all approach to the identification of sequence-specific readers for epigenetic DNA modifications on cytosine”.

Assays:
Test in all cases: DAPPL (digital affinity profiling via proximity ligation, sequencing); 10 mM Tris-HCl pH 7.5, 50 mM NaCl, 1 mM DTT, 4% glycerol, room temperature, 30 min; GST-TFs on glutathione beads, 16-mer random dsDNA library, 0.1% formaldehyde crosslink after washing; high values mean tight binding
[1] = target: T1, FEV (Homo sapiens, UniProt Q99581 1-238); conditions: protein: recombinant; tags: N-terminal GST; dsDNA, one strand shown
T1 sequence: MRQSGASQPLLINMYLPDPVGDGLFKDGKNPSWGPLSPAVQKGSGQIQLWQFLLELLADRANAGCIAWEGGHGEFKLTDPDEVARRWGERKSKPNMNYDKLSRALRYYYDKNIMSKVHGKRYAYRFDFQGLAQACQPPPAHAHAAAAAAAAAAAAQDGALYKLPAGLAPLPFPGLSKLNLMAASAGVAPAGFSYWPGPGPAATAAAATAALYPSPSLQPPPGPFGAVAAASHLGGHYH
In short: (§1)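 Beads coated with glutathione captured GST-fused human transcription factors that had been expressed in yeast, and the factors were then given DNA barcodes and pooled with a tag-only sample. The pools were incubated with 200 nmole of a random double-stranded 16-mer DNA library in Tris/NaCl/DTT/glycerol buffer for 30 min at room temperature, washed, crosslinked with 0.1% formaldehyde and proximity-ligated with BsaI/T4 ligase at 37 °C for 1 h. PCR amplification and Illumina NextSeq500 sequencing came last. Binding signal is each hexamer's read frequency for a factor divided by its frequency for the tag-only sample.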

[2] = target: ETV5 (Homo sapiens, UniProt P41161 1-510); conditions: protein: recombinant; tags: N-terminal GST; dsDNA, one strand shown
In short: as §1

[3] = target: HSF1 (Homo sapiens, UniProt Q00613 1-529); conditions: protein: recombinant; tags: N-terminal GST; chain copies: 3; dsDNA, one strand shown
In short: as §1

[4] = target: T2, SPIC (Homo sapiens, UniProt Q8N5J4 1-248); conditions: protein: recombinant; tags: N-terminal GST; dsDNA, one strand shown
T2 sequence: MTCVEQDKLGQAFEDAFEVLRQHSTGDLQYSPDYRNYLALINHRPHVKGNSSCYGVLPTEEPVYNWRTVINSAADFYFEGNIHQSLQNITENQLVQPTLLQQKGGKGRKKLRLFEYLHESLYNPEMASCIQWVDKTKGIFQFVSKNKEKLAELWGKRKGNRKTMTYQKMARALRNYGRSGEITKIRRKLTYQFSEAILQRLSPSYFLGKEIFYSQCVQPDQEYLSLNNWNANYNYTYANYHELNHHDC
In short: as §1

[5] = target: ELF4 (Homo sapiens, UniProt Q99607 1-663); conditions: protein: recombinant; tags: N-terminal GST; dsDNA, one strand shown
In short: as §1

[6] = target: T3, ELK4 (Homo sapiens, UniProt P28324-2 1-405); conditions: protein: recombinant; tags: N-terminal GST; dsDNA, one strand shown
T3 sequence: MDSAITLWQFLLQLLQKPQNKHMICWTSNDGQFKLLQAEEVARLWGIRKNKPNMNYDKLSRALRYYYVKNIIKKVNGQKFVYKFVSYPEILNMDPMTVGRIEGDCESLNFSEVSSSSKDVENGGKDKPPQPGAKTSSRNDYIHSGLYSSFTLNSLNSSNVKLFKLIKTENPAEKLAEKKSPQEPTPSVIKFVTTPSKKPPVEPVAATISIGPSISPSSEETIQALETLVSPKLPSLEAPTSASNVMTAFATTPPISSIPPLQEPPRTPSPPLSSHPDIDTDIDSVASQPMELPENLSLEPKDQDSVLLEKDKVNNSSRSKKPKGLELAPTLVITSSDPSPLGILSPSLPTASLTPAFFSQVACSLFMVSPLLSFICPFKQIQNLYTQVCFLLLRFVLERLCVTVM
In short: as §1

[7] = target: T4, ETV2 (Homo sapiens, UniProt O00321 1-342); conditions: protein: recombinant; tags: N-terminal GST; dsDNA, one strand shown
T4 sequence: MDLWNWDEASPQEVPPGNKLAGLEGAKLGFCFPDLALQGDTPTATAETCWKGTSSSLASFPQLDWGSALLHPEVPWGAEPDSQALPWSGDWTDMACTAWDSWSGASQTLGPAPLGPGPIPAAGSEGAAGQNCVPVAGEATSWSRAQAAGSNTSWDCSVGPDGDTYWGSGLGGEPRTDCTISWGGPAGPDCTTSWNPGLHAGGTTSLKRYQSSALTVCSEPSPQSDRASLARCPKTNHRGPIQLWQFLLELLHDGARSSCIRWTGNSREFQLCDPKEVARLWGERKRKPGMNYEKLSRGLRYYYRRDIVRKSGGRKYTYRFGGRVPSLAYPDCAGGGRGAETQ
In short: as §1

[8] = target: T5, ELF3 (Homo sapiens, UniProt P78545 1-371); conditions: protein: recombinant; tags: N-terminal GST; dsDNA, one strand shown
T5 sequence: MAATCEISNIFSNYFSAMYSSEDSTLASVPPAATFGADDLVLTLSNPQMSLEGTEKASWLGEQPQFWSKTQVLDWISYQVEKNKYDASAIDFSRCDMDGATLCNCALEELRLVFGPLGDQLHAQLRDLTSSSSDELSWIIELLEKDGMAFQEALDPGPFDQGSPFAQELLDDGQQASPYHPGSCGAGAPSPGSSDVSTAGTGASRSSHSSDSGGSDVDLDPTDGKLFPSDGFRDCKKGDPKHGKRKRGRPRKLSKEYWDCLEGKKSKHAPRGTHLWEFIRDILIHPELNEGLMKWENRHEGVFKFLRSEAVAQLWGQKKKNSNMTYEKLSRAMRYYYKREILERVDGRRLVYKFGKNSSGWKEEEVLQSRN
In short: as §1

[9] = target: CRX (Homo sapiens, UniProt O43186 1-299); conditions: protein: recombinant; tags: N-terminal GST; dsDNA, one strand shown
In short: as §1

[10] = target: ETV1 (Homo sapiens, UniProt P50549 1-477); conditions: protein: recombinant; tags: N-terminal GST; dsDNA, one strand shown
In short: as §1

[11] = target: T6, ERF (Homo sapiens, UniProt P50548 1-548); conditions: protein: recombinant; tags: N-terminal GST; dsDNA, one strand shown
T6 sequence: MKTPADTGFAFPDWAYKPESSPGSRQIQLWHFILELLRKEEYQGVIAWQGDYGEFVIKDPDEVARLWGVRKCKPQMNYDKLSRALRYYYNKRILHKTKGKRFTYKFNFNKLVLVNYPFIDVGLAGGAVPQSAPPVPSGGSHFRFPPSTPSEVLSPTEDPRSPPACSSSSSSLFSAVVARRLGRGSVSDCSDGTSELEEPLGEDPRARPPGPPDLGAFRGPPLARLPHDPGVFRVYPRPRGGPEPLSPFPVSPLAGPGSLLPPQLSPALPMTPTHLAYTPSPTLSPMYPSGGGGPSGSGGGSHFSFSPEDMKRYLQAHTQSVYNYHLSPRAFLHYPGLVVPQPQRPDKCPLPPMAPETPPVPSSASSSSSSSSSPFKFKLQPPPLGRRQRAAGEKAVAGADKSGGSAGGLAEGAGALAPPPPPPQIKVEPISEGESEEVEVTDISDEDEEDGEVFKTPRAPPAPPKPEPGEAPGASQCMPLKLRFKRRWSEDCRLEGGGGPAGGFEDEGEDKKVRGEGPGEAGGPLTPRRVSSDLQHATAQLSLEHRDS
In short: as §1

[12] = target: T7, ETV3L (Homo sapiens, UniProt Q6ZN32 1-361); conditions: protein: recombinant; tags: N-terminal GST; dsDNA, one strand shown
T7 sequence: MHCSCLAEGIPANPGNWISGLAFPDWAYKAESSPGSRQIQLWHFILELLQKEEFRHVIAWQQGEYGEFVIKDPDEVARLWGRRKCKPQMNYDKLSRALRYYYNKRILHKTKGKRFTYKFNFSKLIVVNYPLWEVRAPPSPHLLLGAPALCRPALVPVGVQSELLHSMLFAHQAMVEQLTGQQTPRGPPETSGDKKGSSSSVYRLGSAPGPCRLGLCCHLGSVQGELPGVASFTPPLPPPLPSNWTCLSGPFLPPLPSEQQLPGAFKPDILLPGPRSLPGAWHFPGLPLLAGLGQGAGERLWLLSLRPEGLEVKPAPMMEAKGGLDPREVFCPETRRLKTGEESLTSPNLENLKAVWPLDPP
In short: as §1

[13] = target: T8, ETS2 (Homo sapiens, UniProt P15036 1-469); conditions: protein: recombinant; tags: N-terminal GST; dsDNA, one strand shown
T8 sequence: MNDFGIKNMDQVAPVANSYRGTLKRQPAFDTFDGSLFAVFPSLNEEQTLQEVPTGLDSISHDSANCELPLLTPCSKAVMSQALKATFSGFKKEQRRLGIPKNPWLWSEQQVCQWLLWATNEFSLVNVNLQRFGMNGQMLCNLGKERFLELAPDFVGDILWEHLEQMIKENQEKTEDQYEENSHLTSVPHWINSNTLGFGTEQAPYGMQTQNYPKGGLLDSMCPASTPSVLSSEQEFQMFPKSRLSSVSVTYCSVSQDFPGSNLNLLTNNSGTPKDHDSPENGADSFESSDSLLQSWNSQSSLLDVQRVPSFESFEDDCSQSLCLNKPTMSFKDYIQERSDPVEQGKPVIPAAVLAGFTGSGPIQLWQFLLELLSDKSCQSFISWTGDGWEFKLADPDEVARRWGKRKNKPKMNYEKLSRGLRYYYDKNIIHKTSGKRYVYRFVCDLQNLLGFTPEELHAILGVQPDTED
In short: as §1

[14] = target: T9, SPDEF (Homo sapiens, UniProt O95238 1-335); conditions: protein: recombinant; tags: N-terminal GST; dsDNA, one strand shown
T9 sequence: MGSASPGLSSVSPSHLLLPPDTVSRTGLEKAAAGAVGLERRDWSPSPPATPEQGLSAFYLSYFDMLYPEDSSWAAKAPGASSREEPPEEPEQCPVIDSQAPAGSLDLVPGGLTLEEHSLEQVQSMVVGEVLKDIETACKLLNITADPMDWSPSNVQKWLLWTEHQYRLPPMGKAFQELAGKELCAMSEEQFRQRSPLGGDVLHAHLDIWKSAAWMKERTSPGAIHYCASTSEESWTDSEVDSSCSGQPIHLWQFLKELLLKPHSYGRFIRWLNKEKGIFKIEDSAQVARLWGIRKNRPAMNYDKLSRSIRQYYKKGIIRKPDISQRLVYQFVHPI
In short: as §1

[15] = target: T10, ETV7 (Homo sapiens, UniProt Q9Y603 1-341); conditions: protein: recombinant; tags: N-terminal GST; dsDNA, one strand shown
T10 sequence: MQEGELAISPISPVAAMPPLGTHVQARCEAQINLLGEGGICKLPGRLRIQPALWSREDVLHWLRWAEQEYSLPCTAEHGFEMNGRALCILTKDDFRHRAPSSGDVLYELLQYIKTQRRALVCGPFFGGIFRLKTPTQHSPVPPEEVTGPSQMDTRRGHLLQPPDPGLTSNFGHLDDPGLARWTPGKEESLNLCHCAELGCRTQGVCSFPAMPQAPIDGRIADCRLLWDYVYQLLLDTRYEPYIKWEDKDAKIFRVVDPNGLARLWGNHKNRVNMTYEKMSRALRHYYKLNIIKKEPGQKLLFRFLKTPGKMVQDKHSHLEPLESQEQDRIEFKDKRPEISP
In short: as §1

[16] = target: T11, ELF5 (Homo sapiens, UniProt Q9UKW6-2 1-255); conditions: protein: recombinant; tags: N-terminal GST; dsDNA, one strand shown
T11 sequence: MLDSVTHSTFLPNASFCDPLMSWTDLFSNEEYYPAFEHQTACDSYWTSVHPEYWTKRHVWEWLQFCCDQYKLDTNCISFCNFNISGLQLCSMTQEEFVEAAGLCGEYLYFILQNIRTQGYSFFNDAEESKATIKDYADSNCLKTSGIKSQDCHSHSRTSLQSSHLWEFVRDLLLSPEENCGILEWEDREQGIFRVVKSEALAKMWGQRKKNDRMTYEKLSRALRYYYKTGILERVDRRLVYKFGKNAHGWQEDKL
In short: as §1

[17] = target: T12, ETV3 (Homo sapiens, UniProt P41162-2 1-143); conditions: protein: recombinant; tags: N-terminal GST; dsDNA, one strand shown
T12 sequence: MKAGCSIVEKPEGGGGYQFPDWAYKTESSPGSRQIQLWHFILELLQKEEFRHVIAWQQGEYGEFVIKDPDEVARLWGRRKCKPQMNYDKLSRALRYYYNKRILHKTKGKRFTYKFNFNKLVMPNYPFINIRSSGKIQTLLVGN
In short: as §1

[18] = target: ETV6 (Homo sapiens, UniProt P41212 1-452); conditions: protein: recombinant; tags: N-terminal GST; dsDNA, one strand shown
In short: as §1

HSF1, sequence (Q00613 whole entry): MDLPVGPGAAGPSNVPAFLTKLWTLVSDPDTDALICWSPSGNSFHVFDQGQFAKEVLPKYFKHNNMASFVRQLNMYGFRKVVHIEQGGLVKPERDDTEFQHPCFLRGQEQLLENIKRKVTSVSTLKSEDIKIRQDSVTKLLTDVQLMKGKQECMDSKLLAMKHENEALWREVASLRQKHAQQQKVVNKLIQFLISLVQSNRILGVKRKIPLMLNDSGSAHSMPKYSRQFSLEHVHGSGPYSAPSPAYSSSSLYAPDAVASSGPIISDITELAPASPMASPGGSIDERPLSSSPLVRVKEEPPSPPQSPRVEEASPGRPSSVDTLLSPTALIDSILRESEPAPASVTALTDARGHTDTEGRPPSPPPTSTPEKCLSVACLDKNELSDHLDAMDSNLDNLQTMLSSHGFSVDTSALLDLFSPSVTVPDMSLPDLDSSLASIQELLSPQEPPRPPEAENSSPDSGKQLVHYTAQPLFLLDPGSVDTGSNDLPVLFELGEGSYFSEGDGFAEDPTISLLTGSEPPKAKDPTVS
ETV5, sequence (P41161 whole entry): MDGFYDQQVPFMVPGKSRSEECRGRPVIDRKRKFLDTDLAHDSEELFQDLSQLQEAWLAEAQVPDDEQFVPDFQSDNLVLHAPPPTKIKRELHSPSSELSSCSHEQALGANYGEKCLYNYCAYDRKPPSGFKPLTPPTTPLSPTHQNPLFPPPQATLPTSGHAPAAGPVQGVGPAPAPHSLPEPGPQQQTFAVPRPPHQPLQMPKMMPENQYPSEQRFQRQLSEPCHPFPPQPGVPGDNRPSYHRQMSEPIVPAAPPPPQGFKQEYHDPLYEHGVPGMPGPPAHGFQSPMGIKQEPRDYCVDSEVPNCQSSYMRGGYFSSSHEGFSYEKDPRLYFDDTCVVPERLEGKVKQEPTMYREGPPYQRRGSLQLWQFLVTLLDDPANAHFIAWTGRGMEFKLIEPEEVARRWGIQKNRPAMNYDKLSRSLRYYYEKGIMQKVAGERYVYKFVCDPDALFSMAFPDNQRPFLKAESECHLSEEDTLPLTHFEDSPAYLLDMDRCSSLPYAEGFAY
CRX, sequence (O43186 whole entry): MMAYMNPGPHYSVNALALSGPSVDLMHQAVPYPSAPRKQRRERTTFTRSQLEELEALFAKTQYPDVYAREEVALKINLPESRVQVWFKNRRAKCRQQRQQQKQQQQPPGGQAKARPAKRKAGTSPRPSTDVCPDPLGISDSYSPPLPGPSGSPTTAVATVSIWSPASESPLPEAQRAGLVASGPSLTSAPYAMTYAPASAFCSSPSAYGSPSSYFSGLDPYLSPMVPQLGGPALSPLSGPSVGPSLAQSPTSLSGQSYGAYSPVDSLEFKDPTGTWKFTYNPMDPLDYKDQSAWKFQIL
ETV1, sequence (P50549 whole entry): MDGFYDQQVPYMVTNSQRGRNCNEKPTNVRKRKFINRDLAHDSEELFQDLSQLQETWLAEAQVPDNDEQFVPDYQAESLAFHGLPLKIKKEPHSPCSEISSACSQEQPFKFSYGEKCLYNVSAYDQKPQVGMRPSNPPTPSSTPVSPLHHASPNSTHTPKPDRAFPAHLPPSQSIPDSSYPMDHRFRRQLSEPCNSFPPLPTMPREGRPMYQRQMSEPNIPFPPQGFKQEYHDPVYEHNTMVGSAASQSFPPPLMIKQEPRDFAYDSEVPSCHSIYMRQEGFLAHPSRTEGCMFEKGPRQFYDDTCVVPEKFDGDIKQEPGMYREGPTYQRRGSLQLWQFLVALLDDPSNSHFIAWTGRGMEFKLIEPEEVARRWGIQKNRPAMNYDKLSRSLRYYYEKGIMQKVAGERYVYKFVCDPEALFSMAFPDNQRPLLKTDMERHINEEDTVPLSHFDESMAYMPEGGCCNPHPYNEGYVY
ETV6, sequence (P41212 whole entry): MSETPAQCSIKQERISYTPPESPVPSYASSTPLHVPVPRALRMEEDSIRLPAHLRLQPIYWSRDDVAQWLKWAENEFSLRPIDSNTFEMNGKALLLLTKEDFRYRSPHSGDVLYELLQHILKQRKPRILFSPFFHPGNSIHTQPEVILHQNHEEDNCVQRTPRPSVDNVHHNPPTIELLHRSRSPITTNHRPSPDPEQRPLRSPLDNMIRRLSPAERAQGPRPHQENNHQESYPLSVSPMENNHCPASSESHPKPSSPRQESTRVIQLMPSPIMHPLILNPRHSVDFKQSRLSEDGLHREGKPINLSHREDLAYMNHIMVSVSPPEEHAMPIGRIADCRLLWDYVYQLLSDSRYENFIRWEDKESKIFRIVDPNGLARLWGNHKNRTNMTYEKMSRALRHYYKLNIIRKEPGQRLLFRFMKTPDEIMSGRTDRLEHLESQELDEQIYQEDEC
ELF4, sequence (Q99607 whole entry): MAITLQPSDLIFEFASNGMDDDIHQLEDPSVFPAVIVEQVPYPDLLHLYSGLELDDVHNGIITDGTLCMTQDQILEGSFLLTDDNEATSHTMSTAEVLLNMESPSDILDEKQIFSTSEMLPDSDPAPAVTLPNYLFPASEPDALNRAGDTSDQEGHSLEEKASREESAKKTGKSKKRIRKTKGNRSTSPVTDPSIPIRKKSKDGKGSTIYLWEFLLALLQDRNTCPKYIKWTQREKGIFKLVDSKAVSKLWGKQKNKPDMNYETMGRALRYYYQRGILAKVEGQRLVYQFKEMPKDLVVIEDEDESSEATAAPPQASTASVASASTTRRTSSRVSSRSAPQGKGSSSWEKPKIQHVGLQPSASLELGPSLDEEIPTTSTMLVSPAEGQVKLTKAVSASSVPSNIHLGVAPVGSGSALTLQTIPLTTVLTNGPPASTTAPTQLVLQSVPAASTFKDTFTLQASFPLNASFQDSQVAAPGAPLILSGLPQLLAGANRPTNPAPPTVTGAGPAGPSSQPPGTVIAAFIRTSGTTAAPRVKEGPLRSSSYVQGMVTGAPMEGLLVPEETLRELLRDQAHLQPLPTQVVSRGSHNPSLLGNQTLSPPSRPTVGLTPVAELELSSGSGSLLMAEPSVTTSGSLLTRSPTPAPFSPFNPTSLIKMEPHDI

In the case of AATATT, the binding signal [1] is reported as 1.3 fold enrichment (6-mer frequency, TF over GST control), the binding signal [2] is reported as 1.4 fold enrichment (6-mer frequency, TF over GST control) and the binding signal [3] is reported as 1.93 fold enrichment (6-mer frequency, TF over GST control). The binding signal [4] was 1.45 fold enrichment (6-mer frequency, TF over GST control), the binding signal [5] was 1.38 fold enrichment (6-mer frequency, TF over GST control) and the binding signal [6] was 1.35 fold enrichment (6-mer frequency, TF over GST control). For the same sequence, the binding signal [7] was 1.23 fold enrichment (6-mer frequency, TF over GST control), the binding signal [8] was 1.36 fold enrichment (6-mer frequency, TF over GST control) and the binding signal [9] was 1.61 fold enrichment (6-mer frequency, TF over GST control). For the same sequence, the binding signal [10] was 1.36 fold enrichment (6-mer frequency, TF over GST control), the binding signal [11] was 1.22 fold enrichment (6-mer frequency, TF over GST control) and the binding signal [12] was 1.36 fold enrichment (6-mer frequency, TF over GST control). The binding signal [13] was 1.34 fold enrichment (6-mer frequency, TF over GST control), the binding signal [14] was 1.25 fold enrichment (6-mer frequency, TF over GST control) and the binding signal [15] was 1.43 fold enrichment (6-mer frequency, TF over GST control). The binding signal [16] was 1.38 fold enrichment (6-mer frequency, TF over GST control), the binding signal [17] was 1.37 fold enrichment (6-mer frequency, TF over GST control) and the binding signal [18] was 1.46 fold enrichment (6-mer frequency, TF over GST control).
